Data taken from PubChem BioAssay (Tox21).
Records with an inconclusive call do not appear. A call without a number means that no potency is given here. Activity calls are given as the source filed them. Calls come from the whole dose curve; as a rule, active = well fitted cell-killing curve with a large enough effect in the repeat runs (not every such curve was filed as active); inconclusive = weak or mixed curves, or effect the other way; inactive = no such curve, though single readings can be large or run the other way.

experiment: qHTS assay to identify small molecule antagonists of the farnesoid-X-receptor (FXR) signaling pathway - cell viability counter screen (AID 743221); details: FXR-bla HEK293T viability, CellTiter-Glo luminescence, 16 h; series mostly up to 62.6 µM; note: nearly all actives have a fitted effect of over 50% in size
Excerpt: National Center for Advancing Translational Sciences [NCATS]
NIH Chemical Genomics Center [NCGC]
U.S. Environmental Protection Agency [EPA]
National Institutes of Environmental Health Sciences [NIEHS]
National Toxicology Program [NTP]
U.S. Food and Drug Administration [FDA]
The farnesoid-X-receptor (FXR), a nuclear hormone receptor, is highly expressed in liver, intestine, kidney and adrenal cortex. Natural ligands of FXR are the bile acids (Cholic acid, Chenodeoxy cholic acid etc). FXR is an important regulator of diverse metabolic pathways, including the bile acid homeostasis, lipid and glucose metabolisms. FXR regulates the expression of target genes by binding either as a monomer or as a heterodimer with the retinoid X receptor (RXR). Numerous studies have reported that FXR exerts protective function during cholestasis, diabetes, liver regeneration, and cancer. To identify compounds that inhibit FXR signaling, GeneBLAzer FXR-UAS-bla HEK 293T cell line (Invitrogen, Carlsbad, CA) containing a beta-lactamase reporter gene under the control of a UAS response element was used to screen the Tox21 10K compound library. The cytotoxicity of the Tox21 compound library against the FXR-bla cell line was tested in parallel by measuring the cell viability using CellTiter-Glo assay in the same wells.
Tox21 Assay Protocol Summary:
FXR-bla cells were dispensed at 5000 cells/5uL/well in 1536-well black wall/clear bottom plates using a Multidrop Combi (Thermo Fisher Scientific, Waltham, MA) dispenser. After the assay plates were incubated at 37 C and 5% CO2 for 5 h, 23 nL of compounds dissolved in DMSO, positive controls or DMSO only was transferred to the assay plate by a Pintool station (Kalypsys, San Diego, CA), followed by addition of 1 uL Chenodeoxycholic acid (50 uM, final concentration in the wells). The assay plates were incubated at 37C for 16 h. After 1 uL of LiveBLAzerTM B/G FRET substrate was added using a Bioraptr Flying Reagent Dispenser (FRD) workstation (Beckman Coulter, Indianapolis, IN), the plates were incubated at room temperature for 2 h, and fluorescence intensity was measured by an Envision plate reader (PerkinElmer, Shelton, CT). For cell viability readout that measures cytotoxicity, 4uL/well of CellTiter-Glo reagent was added into the assay plates using a Bioraptr FRD. After 30 min incubation at room temperature, the luminescence intensity in the plates was measured using a ViewLux plate reader (PerkinElmer).

Q: For `OC(c1ccc(Cl)cc1)(c1ccc(Cl)cc1)c1cccnc1`, which Potency is on record?
A: Its Potency is “inactive”.

Q: With `CC(=O)CCC(C)=O` as the compound, how does the Potency read?
A: The Potency was “inactive”.

Q: Which Potency does the source give for `COc1c(C(C)(C)C)cc([N+](=O)[O-])c(C)c1[N+](=O)[O-]` here?
A: Its Potency is “inactive”.

Q: For `O=Cc1ccc2c(c1)OCO2`, which Potency is on record?
A: The Potency was “inactive”.

Q: Which Potency does the source give for `CCOC(=O)COc1cc(-c2nn(C)c(OC(F)F)c2Cl)c(F)cc1Cl` here?
A: The Potency was “inactive”.

Q: With `CCC(Cl)CCl` (stereo not given) as the compound, how does the Potency read?
A: Its Potency is “inactive”.

Q: With `COC(C)(C)CCC[C@H](C)C/C=C/C(C)=C/C(=O)OC(C)C` as the compound, how does the Potency read?
A: Its Potency is “inactive”.

Q: With `ClCCCCBr` as the compound, how does the Potency read?
A: Its Potency is “inactive”.

Q: With `CC(=O)NC1CCSC1=O` (stereo not given) as the compound, how does the Potency read?
A: Its Potency is “inactive”.

Q: With `COc1cc(Cl)c(OC)cc1Cl` as the compound, how does the Potency read?
A: The Potency was “inactive”.

Q: Which Potency does the source give for `Clc1cccc2ccccc12` here?
A: Its Potency is “inactive”.

Q: For `Sc1ccccc1Cl`, which Potency is on record?
A: Its Potency is “inactive”.

Q: With `Cc1ccc2ccccc2c1` as the compound, how does the Potency read?
A: The Potency was “inactive”.

Q: For `O=C(O)C(F)(F)C(F)(F)C(F)(F)C(F)(F)C(F)(F)C(F)(F)C(F)(F)C(F)(F)C(F)(F)F`, which Potency is on record?
A: The Potency was “inactive”.

Q: With `CCOP(=S)(OCC)SCSCC` as the compound, how does the Potency read?
A: The Potency was “inactive”.

Q: With `CCOS(C)(=O)=O` as the compound, how does the Potency read?
A: The Potency was “inactive”.

Q: With `CCCCOC(=O)c1ccccc1C(=O)OCc1ccccc1` as the compound, how does the Potency read?
A: The Potency was “inactive”.

Q: Which Potency does the source give for `O=C1CN=C(c2ccccc2)c2cc(Cl)ccc2N1CC1CC1` here?
A: The Potency was “inactive”.

Q: Which Potency does the source give for `Cc1cc(=O)[nH]o1` here?
A: The Potency was “inactive”.

Q: With `CC(=O)c1cc2c(cc1C)C(C)(C)C(C)CC2(C)C` (stereo not given) as the compound, how does the Potency read?
A: Its Potency is “inactive”.

Q: With `BrCC(Br)C1CCC(Br)C(Br)C1` (stereo not given) as the compound, how does the Potency read?
A: Its Potency is “inactive”.

Q: Which Potency does the source give for `CC(C)=CCOc1c2occc2cc2ccc(=O)oc12` here?
A: The Potency was “inactive”.

Q: For `S=C=NCc1ccccc1`, which Potency is on record?
A: The Potency was “inactive”.

Q: With `CC1Sc2c(C(=O)O)c(=O)c3cc(F)c(N4CCNCC4)cc3n21` (stereo not given) as the compound, how does the Potency read?
A: The Potency was “inactive”.

Q: For `COP(=S)(OC)Oc1ccc([N+](=O)[O-])cc1Cl`, which Potency is on record?
A: Its Potency is “inactive”.

Q: With `Nc1nc(=S)[nH][nH]1` as the compound, how does the Potency read?
A: The Potency was “inactive”.

Q: Which Potency does the source give for `C=CCN1CC[C@]23c4c5ccc(O)c4O[C@H]2C(=O)CC[C@@]3(O)[C@H]1C5` here?
A: Its Potency is “inactive”.

Q: Which Potency does the source give for `C(=NC1CCCCC1)=NC1CCCCC1` here?
A: The Potency was “inactive”.

Q: For `CCOP(=S)(OCC)Oc1cc(Cl)c(Br)cc1Cl`, which Potency is on record?
A: The Potency was “inactive”.

Q: With `O=S1OC[C@@H]2[C@H](CO1)[C@]1(Cl)C(Cl)=C(Cl)[C@@]2(Cl)C1(Cl)Cl` (stereo not given in full) as the compound, how does the Potency read?
A: The Potency was “inactive”.

Q: With `Oc1ccc(Cl)c(Cl)c1Cl` as the compound, how does the Potency read?
A: Its Potency is “inactive”.

Q: With `C=CCC1([C@H](C)CCC)C(=O)NC(=O)NC1=O` as the compound, how does the Potency read?
A: The Potency was “inactive”.

Q: Which Potency does the source give for `O=[N+]([O-])C(Br)(CO)CO` here?
A: The Potency was “inactive”.

Q: With `COC(N)=O` as the compound, how does the Potency read?
A: Its Potency is “inactive”.

Q: Which Potency does the source give for `O=C(CBr)OCc1ccccc1` here?
A: The Potency was “inactive”.

Q: Which Potency does the source give for `O=C1C(=O)c2cccc3cccc1c23` here?
A: The Potency was “inactive”.

Q: For `C#CCOC(C(=O)OCCN(C)C)(c1ccccc1)c1ccccc1`, which Potency is on record?
A: Its Potency is “inactive”.

Q: For `CCCCC(CC)COP(=O)(Oc1ccccc1)Oc1ccccc1` (stereo not given), which Potency is on record?
A: The Potency was “inactive”.

Q: Which Potency does the source give for `CCCC(Cn1cncn1)c1ccc(Cl)cc1Cl` (stereo not given) here?
A: Its Potency is “inactive”.

Q: Which Potency does the source give for `Clc1ccc(C(OCCN2CCCCC2)c2ccccc2)cc1` (stereo not given) here?
A: Its Potency is “inactive”.
